Screens (PubChem BioAssay)
Sampled rows, rich in hits. Any-hit rate of the full collection: about 19%.
HT1080 IDH1KD tx = kills HT-1080 cells with IDH1 knockdown; 360,000 compounds, 2% hits; HT-1080 IDH1 knockdown viability, ATP luminescence, 48 h; Potency, µM (titrated, usually from 46.1 µM), for inactives: at the highest dose activity, negative = toxicity, usual class: cytotoxic;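 also: potency is read from the fitted curve at half-maximal effect; 0% = DMSO wells and -100% = cell-free medium wells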
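Cytotoxicity counter-line: IDH1KD HT-1080, 48 h, CellTiter-Glo. Curves classed by r2, magnitude and activity.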
DT40 TDP1 CPT = DT40-hTDP1 cell growth loss with CPT; AID 686979; chicken DT40 Tdp1-/-;hTDP1 cells + 20 nM CPT, ATP luminescence, 48 h; 420,000 compounds, 12% hits; Potency, µM (titrated, usually from 46.2 µM), for the others: at the highest dose activity change, negative = growth inhibition, most hits filed as inhibitors; also: potency is read from the fitted curve at half-maximal effect; nearly all actives have a fitted effect of over 55% in size
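Chicken DT40 Tdp1-/- cells complemented with human TDP1, 400 cells/well, exposed to compounds plus 20 nM camptothecin for at least 48 h at 37 C; viability read as ATP content by CellTiter-Glo luminescence.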
uPA generation = cell surface uPA generation inhibition | cell surface uPA generation assay, qHTS | Potency, µM (series often up to 38.3 µM), for inactives: at the top dose activity change, negative = inhibition, most hits filed as inhibitors | 330,000 compounds, 0.31% hits | AID 540303; active = well fitted inhibition curve with a large enough effect; inconclusive = small, poorly fitted or top-dose-only effect; inactive = no such curve, though single readings can be large or run the other way; tested in mouse RAW 264.7 cells; also: potency is read from the fitted curve at half-maximal effect; nearly all actives have a fitted effect of over 55% in size
HT1080-NT tox = kills 2HG-producing HT-1080-NT fibrosarcoma cells; HT-1080-NT fibrosarcoma viability, CellTiter-Glo ATP luminescence, 48 h; Potency, µM (top dose mostly 46.1 µM), for inactives: at the top dose activity, negative = less viability, most hits filed as cytotoxic; 360,000 compounds, 1.6% hits; AID 686970;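 also: NT is the 2HG producing partner of a matched IDH1 knockdown line; potency is read from the fitted curve at half-maximal effect; 0% = DMSO-treated cells and -100% = media-only wells without cells; nearly all actives have a fitted effect of over 55% in size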
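Viability of the 2HG-overproducing fibrosarcoma line after 48 hours of compound exposure at 37 degrees C was determined by luminescence with CellTiter-Glo, and concentration-effect curves were then fitted and categorized.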
IL-1B inflam inh = inflammasome signaling inhibition, IL-1 beta readout; AID 743279; activity change, % at 57.5 µM; THP-1 LPS/ATP IL-1B secretion, AlphaLISA, 16 h; hits give low values; 360,000 compounds, 4.7% hits; in the data active = activity change below about -50%; inconclusive = mostly about -30% to -49%
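Secreted IL-1B measured by AlphaLISA bead assay after 16 h compound exposure of THP-1 cells; compounds (final up to 57.5 uM) added 1 h before LPS (250 ng/mL) and ATP (1.25 mM) stimulation; lower signal means less secretion.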
DT40 TDP1 no CPT = qHTS for Inhibitors of human tyrosyl-DNA phosphodiesterase 1 (TDP1): qHTS in cells in absence of CPT | Potency, µM (series often up to 46.2 µM), inactives show at the highest dose activity change, negative = growth inhibition, usual class: inhibitors | DT40 Tdp1-/- hTDP1 cells, no CPT, ATP luminescence, 48 h | 420,000 compounds, 15% hits; also: potency is read from the fitted curve at half-maximal effect; nearly all actives have a fitted effect of over 55% in size
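Growth of hTDP1-complemented DT40 Tdp1-knockout cells is measured by ATP luminescence after at least 48 hr compound exposure at 37 °C, with DMSO substituting for the 20 nM CPT used in the parallel screen.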
* marks the source's active call; other numbers are inactive results; i = inactive; u = inconclusive; x = not tested or not shown. Unless noted, calls follow the shape of the dose curve; as a rule, active = well fitted curve in the direction sought with a large enough effect; inconclusive = small, poorly fitted or top-dose-only effect, or another doubt; inactive = no such curve, though single readings can be large; an effect the other way counts as inactive or inconclusive. Unless noted, % is scaled to controls: 0 for no effect and ±100 for the full control effect.

SMILES	HT1080 IDH1KD tx	DT40 TDP1 CPT	uPA generation	HT1080-NT tox	IL-1B inflam inh	DT40 TDP1 no CPT
COc1ccc(CN(C)C(=O)CCN(c2ccccc2)S(=O)(=O)c2ccc(C)cc2)c(OC)c1	0%	21µM*	-8%	-11%	-6	23µM*
COc1ccc(CN2CCN(C)CC2)cc1OCc1ccccc1	6%	-1%	-5%	9%	0	-8%
CCOC(=O)/C=C1/SCC(=O)N1CCOc1cccc(Br)c1	-7%	-4%	2%	-10%	-11	-7%
COc1cccc(CNC(=O)c2ccc(-c3nc(CS(=O)(=O)c4ccccc4)c(C)o3)cc2)c1	x	u	x	x	x	23µM*
COc1ccc(C(=O)Nc2ccccc2N2CCN(C(=O)C(C)C)CC2)cc1Cl	12%	u	-7%	0%	-16	u
O=C(NCC1(N2CCCCC2)CCCCC1)c1cccc(S(=O)(=O)Nc2ccc(F)cc2)c1	-8%	u	-24%	-2%	-9	u
COc1ccccc1CNc1ncnc2cc(Cl)ccc12	-18%	u	x	-12%	55	u
CC(C)OC(=O)c1c(NC(=O)c2cccc(C(F)(F)F)c2)sc2c1CCCC2	x	-3%	x	x	x	-24%
Cc1ccc(CN2C(=O)CN(C3CCCCCC3)C(=O)C2c2ccc(F)cc2)cc1 (stereo not drawn)	x	18µM*	x	x	x	16µM*
CSc1nc2nccc(/C=C\c3ccccc3)n2n1	u	u	x	u	-105*	23µM*
O=C(Nc1ccc(C(F)(F)F)cc1)C1CCCN1S(=O)(=O)c1cccc2cccnc12 (stereo not drawn)	u	u	x	u	18	23µM*
COc1ccc(N(C)C(=O)CCC(=O)Nc2ccc3nc(N4CCOCC4)cc(C)c3c2)c(OC)c1	-5%	u	x	-28%	-4	16µM*
CC(=O)Nc1nonc1-c1nc2ccccc2n1Cc1ccccc1	12µM*	u	-8%	16µM*	17	u
O=C(NC(NC1CCS(=O)(=O)C1)C(Cl)(Cl)Cl)c1cccc(Cl)c1 (stereo not drawn)	-1%	-3%	-2%	-1%	3	-19%
COc1cccc(C=NC=Nc2cccc(OC)c2)c1	x	0%	x	x	x	-22%
CCOC(=O)c1c(NC(=O)C2c3ccccc3Oc3ccccc32)sc(C)c1C	x	u	x	x	x	21µM*
CSc1nc2ccccc2n1CC(=O)Nc1ccccc1	-8%	5.2µM*	-10%	-1%	17	18µM*
COc1cccc(Oc2ccc(C(F)(F)F)cc2NC(=O)CCc2nc3ccccc3c(=O)[nH]2)c1	-26%	16µM*	u	-21%	18	18µM*
CCC(C)C(=O)Nc1ccc([N+](=O)[O-])cc1OC (stereo not drawn)	4%	-4%	-1%	-1%	-27	-1%
O=[N+]([O-])c1cccc(-c2nc(-c3cccs3)c(-c3cccs3)[nH]2)c1	u	21µM*	1%	-17%	-15	21µM*
COc1ccc(OC)c(S(=O)(=O)N2CCC(C(=O)NCc3ccccn3)CC2)c1	17%	-12%	2%	-1%	4	-7%
c1coc(C2=Nc3cccc4cccc(c34)N2)c1	-2%	15µM*	-4%	-6%	u	23µM*
Nc1nnc(/C=C/c2ccccc2)s1	-1%	11%	-5%	-8%	-2	-4%
CC(C)c1ccc(/C=C/C(=O)n2nnc3ccccc32)cc1	u	16µM*	2%	u	-9	u
CC(=O)Nc1ccc2c(c1)C(C)(C)C(C)N2C (stereo not drawn)	14%	16µM*	1%	10%	27	u
SMILES	HT1080 IDH1KD tx	DT40 TDP1 CPT	uPA generation	HT1080-NT tox	IL-1B inflam inh	DT40 TDP1 no CPT
COc1ccc(S(=O)(=O)N2N=C(C)Oc3ccccc3C2=O)cc1	3.3µM*	2.9µM*	-14%	2.9µM*	42	2.9µM*
CCc1cc(C(=O)NC2CCCc3c2cnn3-c2ccc(F)cc2F)no1 (stereo not drawn)	-10%	21µM*	x	0%	36	18µM*
COc1cccc(/C=N/NC(=O)c2ccccc2)c1OS(=O)(=O)c1ccccc1	-7%	u	-3%	-12%	-26	26µM*
CCCN(CC(=O)Nc1ccccc1C)C(=O)COc1c(C)cccc1C	1%	u	0%	1%	-13	6%
Cc1cc(C)cc(NC(=O)NCCc2c(C)nn(C)c2C)c1	x	-12%	x	x	x	-24%
CN(Cc1cnc2nc(N)nc(N)c2n1)c1ccc(C(=O)NC(CCC(=O)O)C(=O)O)cc1C(F)(F)F (stereo not drawn)	0.15µM*	0.029µM*	-10%	u	0	0.18µM*
CCCn1c(-c2ccc(C(=O)OC)cc2)nc2c1c(=O)[nH]c(=O)n2Cc1ccccc1	-2%	12%	5%	12%	45	-14%
Nc1nnc(CC(=O)N/N=C\c2cc([N+](=O)[O-])ccc2O)s1	u	13%	0%	-20%	24	u
O=C(O)/C=C(/c1ccccc1)C(F)(F)F	0%	-5%	0%	-1%	7	10%
Cc1ccc2[nH]c3c(NCCN4CCOCC4)ncnc3c2c1	-16%	u	-11%	-8%	-5	u
Cc1cc(Oc2nc3c(C)cccn3c(=O)c2/C=C(\C#N)S(=O)(=O)c2ccccc2)ccc1Cl	13%	13µM*	-7%	3%	6	u
COc1ccc(-c2nc3cnc(N4CCNCC4)nc3n(-c3ccccc3)c2=O)cc1	x	21µM*	x	x	x	15µM*
O=C(N/N=C/C(Br)=C/c1ccccc1)c1ccccc1F	u	12µM*	-29%	u	-65*	23µM*
Cc1ccc(CN2CCN(Cc3nc(C(C)C)cs3)CC2CCO)cc1 (stereo not drawn)	3%	u	-4%	-25%	2	12µM*
CCn1c(-c2cccn(Cc3ccccc3)c2=O)n[nH]c1=S	3%	5%	-1%	1%	6	-9%
O=C1NC(=S)N/C1=C/c1ccc2c(c1)OCO2	1%	u	u	5%	-25	5.8µM*
Cc1ccc(CNCc2cccn2-c2nnc(N3CCCC3)s2)cc1	x	u	x	x	x	16µM*
O=C(C1CCCN(S(=O)(=O)c2cccc3nonc23)C1)N1CCC(Cc2ccccc2)CC1 (stereo not drawn)	-22%	21µM*	-1%	-24%	u	18µM*
